The entries come from a sample that favours hits as a whole.
Pf Dd2 inh: qHTS Primary assay for Inhibitors of Plasmodium falciparum Dd2 growth in vitro; Potency, µM (series often up to 28.9 µM), usual class: inhibitors; AID 1347417, 2020; P. falciparum Dd2 growth, SYBR Green, 72 h; 120,000 compounds, 4.3% hits; active means well fitted inhibition curve with a large enough effect; further: nearly all actives have a fitted effect of over 65% in size
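Infected erythrocytes (Dd2, 0.3% parasitemia, 2.5% hematocrit final) are added to compound in RPMI-1640/Albumax II medium, grown 72 h at 37C in low oxygen, then lysed with saponin/Triton-X containing SYBR Green and read by fluorescence.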
Hits are given with their value.

`O=C1c2cc(N3CCOCC3)nc(-c3ccc(F)cc3)c2CN1Cc1ccccc1` gave Pf Dd2 inh inactive.
`Cc1ccc(C)c(-c2cc3c(=O)n(CCNC(=O)c4ccc5ccccc5n4)ccn3n2)c1` gave Pf Dd2 inh inactive.
`C=CCn1cc2c3c(cccc31)[C@H](CC(C)C)N[C@H](C(=O)NCCCN1CCCC1=O)C2` gave Pf Dd2 inh inactive.
COc1cccc(-c2ccc(NC(=O)C3CCCN3C(=O)Cn3cccn3)cc2)c1 (centres undefined) was read as Pf Dd2 inh inactive.
For COc1ccc2nc([C@H]3CCN(Cc4ccc(C(=O)O)cc4)C3)[nH]c2c1 the results were Pf Dd2 inh inactive.
`O=C(c1ccc(C(F)(F)F)cc1)N1CC(Oc2ccc(F)cc2F)C1` gave Pf Dd2 inh inactive.
For COc1ccc(CN2CCC3(CC2)C(=O)NCN3Cc2ccc(Cl)cc2)cc1 the results were Pf Dd2 inh 3.2µM.
Screening Cc1c(C(=O)Nc2ccc(Br)cc2F)oc2ccc(S(=O)(=O)N3CCC4(CC3)OCCO4)cc12 returned Pf Dd2 inh 13µM.
`O=C(c1ccccc1)N1CCC2(CC1)CN[S+](=O)([O-])c1cccnc1O2` gave Pf Dd2 inh inactive.
CS(=O)(=O)N(C1CCOCC1)C1CN(C(=O)Nc2ccccc2)C1 was read as Pf Dd2 inh inactive.
Screening C=CCC1(CO)CCCN(Cc2nc(C)cc(-c3ccccc3)n2)C1 (centres undefined) returned Pf Dd2 inh 8.9µM.
CCCN(C)c1nccnc1OC1CCN(C(=O)C2CCOCC2)C1 (centres undefined) was read as Pf Dd2 inh inactive.
Screening C=C[C@H]1CN2CC[C@H]1C[C@@H]2CNCc1ccc(N(C)C)cc1 returned Pf Dd2 inh inactive.
`O=C(Cn1c(=O)c2c(n1Cc1ccccc1)CN(Cc1ccccc1)CC2)Nc1cccc(F)c1` gave Pf Dd2 inh inactive.
`COc1ccc(NC(=O)c2cnc3c(c2)N(c2ccccc2OC)CCC3)cn1` gave Pf Dd2 inh 6.3µM.
CCOc1ccccc1NC(=O)N1CCC(OC2CCN(S(C)(=O)=O)CC2)CC1 was read as Pf Dd2 inh inactive.
`c1ccc(Nc2cc3c(cn2)CN(Cc2cccs2)CCN3)cc1` gave Pf Dd2 inh 7.9µM.
O=C(OCc1ccccc1)N1CCC2(CC1)C(=O)NN=C2c1cccnc1 was read as Pf Dd2 inh inactive.
For CCn1cc(S(=O)(=O)NCC2Cn3cccc3C(=O)N2C)cn1 (centres undefined) the results were Pf Dd2 inh inactive.
Screening COc1ccccc1C(=O)N1CC(Oc2ccc(F)cc2F)C1 returned Pf Dd2 inh inactive.
`O=c1c(S(=O)(=O)c2ccc(Cl)cc2)cn(Cc2ccc(F)cc2)c2ccc(F)cc12` gave Pf Dd2 inh 11µM.
`COCCCNc1ccc2nnc(-c3ccc(F)cn3)n2n1` gave Pf Dd2 inh inactive.
CCN(CC)C[C@H]1CN2CC[C@H]1C[C@@H]2CNS(=O)(=O)c1ccccc1 was read as Pf Dd2 inh inactive.
For Cc1c(C(=O)Nc2ccccc2Cl)oc2ccc(S(=O)(=O)N3CCCCCC3)cc12 the results were Pf Dd2 inh inactive.
`c1cc(-c2nc(C3CCOC3)nn2Cc2ccc3c(c2)OCO3)[nH]n1` (centres undefined) gave Pf Dd2 inh inactive.
O=C(O)Cn1ccc2cc(OCCc3cccc(-c4cncnc4)c3)cnc21 was read as Pf Dd2 inh inactive.
NC(=O)[C@@H](Cc1c[nH]c2ccccc12)NC(=O)[C@H]1CN(C(=O)C2CCNCC2)CCN1C(=O)C1CCNCC1 was read as Pf Dd2 inh inactive.
Screening O=C(CCN1CCCCO1)N1CCCC(CCc2ccc(F)c(F)c2)C1 (centres undefined) returned Pf Dd2 inh inactive.
For COCc1nc(C2CCCN(C(=O)c3sccc3C)C2)no1 (centres undefined) the results were Pf Dd2 inh inactive.
Screening CCN(C(=O)CSc1nc(-c2ccccc2)no1)c1ccccc1 returned Pf Dd2 inh 3.2µM.
Screening CCC(=O)N1CCc2cc(CNC(=O)c3ccc(C#N)cc3)ccc21 returned Pf Dd2 inh inactive.
`O=C(C1CCC1)N1[C@H]2CC[C@@H]1c1cnc(-c3ccc(F)cc3)nc1C2` gave Pf Dd2 inh 13µM.
Screening Cc1ccc(CNC(=O)C2CCCN(c3cnn(C)c(=O)c3)C2)cc1 (centres undefined) returned Pf Dd2 inh inactive.
Screening Fc1ccccc1CN1CCNc2cc(Nc3ccccc3)ncc2C1 returned Pf Dd2 inh inactive.
`O=C(c1cc(Cl)ccc1F)N1CCC[C@H]1c1nc(-c2ccccc2)no1` gave Pf Dd2 inh inactive.
O=C(NCc1ccc(F)cc1)c1cc(C2CC2)nc2onc(C3CCCN3)c12 (centres undefined) was read as Pf Dd2 inh inactive.
COc1ccc(Nc2cc3c(cn2)CN(CCc2ccccc2)CCN3)cn1 was read as Pf Dd2 inh inactive.

Screens deposited in PubChem BioAssay by National Center for Advancing Translational Sciences (NCATS).
